# Measurements taken from PubChem BioAssay AID485281 (National Center for Advancing Translational Sciences (NCATS), 2010).
# Among all 350,000 compounds or so, about 260 (0.074%) were called active. Inconclusive results (about 8%) are left out. This excerpt belongs to a sample that is enriched for actives. A number with no mark means an inactive call. The call rests on the fitted dose curve; in most records, active means well fitted inhibition curve with a large enough effect; inconclusive means small, poorly fitted or top-dose-only effect; inactive means no such curve, though single readings can be large or run the other way.
# Target: Ferritin light chain (Equus caballus) (UniProt P02791)
# Sequence (P02791 2-175 limits assumed): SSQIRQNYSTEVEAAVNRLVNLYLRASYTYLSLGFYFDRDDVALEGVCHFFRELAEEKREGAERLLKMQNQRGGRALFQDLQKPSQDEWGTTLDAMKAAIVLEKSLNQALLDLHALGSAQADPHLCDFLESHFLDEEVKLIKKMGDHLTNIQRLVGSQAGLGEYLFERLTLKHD
# Assay: qHTS Assay for Identification of Novel General Anesthetics; further: nearly all actives have a fitted effect of over 20% in size
# Conditions: apoferritin/1-aminoanthracene competitive binding, fluorescence; series mostly up to 77.5 µM; activity change, negative = displacement: at the top concentration
# Description: Source: NIH Chemical Genomics Center [NCGC]
# Assay Submitter: Roderic Eckenhoff, University of Pennsylvania
# Screening Center PI: Christopher P. Austin, NIH
# Probe Development: NIH Chemical Genomics Center [NCGC]
# Anesthetic development has remained a largely empirical process. There are growing concerns about the cognitive effects of known general anesthetics and acceleration of the onset of neurodegenerative disease. The compounds' toxicity and multiple specific binding targets in the mammalian brain [4] has made them less attractive as drug leads. In this assay, a GABAergic mimetic model system, apoferritin and a profluorescent 1-aminoanthracene ligand (1-AMA), was used to construct a competitive binding assay for identification of novel general anesthetics. The assay was validated for 1-AMA using other known anesthetics, such as isoflurane (CID:3763) and propofol (CID: 4943), [6].
# [1] S.L. Bianchi, T. Tran, C. Liu, S. Lin, Y. Li, J.M. Keller, R.G. Eckenhoff, and M.F. Eckenhoff, Brain and behavior changes in 12-month-old Tg2576 and nontransgenic mice exposed to anesthetics. Neurobiol Aging 29 (2008) 1002-10.
# [2] Z. Xie, Y. Dong, U. Maeda, R.D. Moir, W. Xia, D.J. Culley, G. Crosby, and R.E. Tanzi, The inhalation anesthetic isoflurane induces a vicious cycle of apoptosis and amyloid beta-protein accumulation. J Neurosci 27 (2007) 1247-54.
# [3] P. Honegger, and J.M. Matthieu, Selective toxicity of the general anesthetic propofol for GABAergic neurons in rat brain cell cultures.
# [4] M.F. Eckenhoff, K. Chan, and R.G. Eckenhoff, Multiple specific binding targets for inhaled anesthetics in the mammalian brain. J Pharmacol Exp Ther 300 (2002) 172-9.
# [5] C.A. Butts, J. Xi, G. Brannigan, A.A. Saad, S.P. Venkatachalan, R.A. Pearce, M.L. Klein, R.G. Eckenhoff, and I.J. Dmochowski, Identification of a fluorescent general anesthetic, 1-aminoanthracene. Proc Natl Acad Sci U S A 106 (2009) 6501-6.
# [6] W.A. Lea, J. Xi, A. Jadhav, L. Lu, C.P. Austin, A. Simeonov, and R.G. Eckenhoff, A high-throughput approach for identification of novel general anesthetics. PLoS One 4 (2009) e7150.
# Three uL of reagents (free 1-AMA (50% saturated solution of 1-aminoanthracene
# in PBS) in columns 3, 4 as negative control and 1-AMA/apoferritin mixture (10 uM horse-spleen apoferritin in 50% saturated 1-aminoanthracene in PBS) in columns 1, 2, 5-48) was dispensed into 1536-well Greiner black assay plates. Compounds (23 nL) were transferred via Kalypsys pintool equipped with 1,536-pin array (10 nL slotted pins, V&P Scientific, San Diego, CA). Titration of the positive control, propofol, were delivered via pin transfer from separate control plates to the 2nd column of each assay plate. The starting concentration of the control, dissolved in DMSO, was at 160 mM, followed by two-fold dilution points in duplicate, for a total of 16 concentrations. The plates were incubated for 10 min at room temperature, and then read on an EnVision HTS multilabel reader (Perkin-Elmer, Waltham, MA) (end point read, 3 min/plate) using Fura2 BFP excitation filter (380 nm, bandwidth 10 nm) and fluorescein emission filter (535 nm, bandwidth 25 nm) set. A LANCE/DELFIA dichroic mirror with a cutoff wavelength at 400 nm was used to maximize signal accuracy and strength. […] Activity was computed as the normalized fluorescence response relative to free 1-AMA and 1-AMA/apoferritin complex values. […]
# On the % scale 0 is the no-effect control and ±100 the full control effect; potency means the concentration at half of the fitted maximal effect.
Structure (SMILES),Potency,"activity change, negative = displacement"
N[C@@H](Cc1c[nH]c2ccccc12)c1nnc(SCc2c(F)cccc2Cl)o1,28.2 µM (active),–
C[C@H]1C/C=C/[C@@H]2[C@@H]3O[C@]3(C)[C@@H](C)[C@H]3[C@H](Cc4ccccc4)NC(=O)[C@]32OC(=O)O/C=C/[C@](C)(O)C1=O,–,-9.63%
CCc1ccccc1NC(=O)c1sc2nc3c(cc2c1N)CN(Cc1ccccc1)CC3,–,62.1%
COC(=O)c1ccccc1NC(=O)c1cc(-c2ccccc2O)no1,–,164%
CCOCCCNC(=O)c1c(NC(=O)c2nc(SC)ncc2Cl)sc2c1CCCC2,–,173%
